Laboratory results published in PubChem BioAssay AID1159506 (National Center for Advancing Translational Sciences (NCATS), 2015).
In all, about 59,000 sequences were measured (the read-out: median about -0.00055, lowest 2% from about -2 on). Only a selection was taken, and the lowest values are over-represented in it overall.

Assay: Identification of proteins required for the processing of the EWS-FLI1 nascent transcript;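 further: robust z of luciferase light less the median z of siRNAs with the same seed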
Conditions: TC32 Ewing sarcoma NR0B1-luc vs CMV-luc (EWS-FLI1 target promoter against control promoter), 48 h; screened at 20 nM (by protocol)
In short: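 Genome-wide siRNA screen (Ambion v4.1, three siRNAs per gene, 20 nM final, RNAiMax) in Ewing sarcoma TC32 cells carrying NR0B1-promoter or CMV-promoter luciferase; OneGlo luciferase read 48 h post-transfection. Data normalized, z-score-MAD transformed and seed-adjusted.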
Work on UCCAGUUGUACUUCUUGCC against GFOD1 yielded a seed-corrected z-score of -3.99. In the case of UUCGACUUGGUUGCAAUGG against PPBP, the seed-corrected z-score is reported as 0.68. Sequence UUUAGUUCUUCCCUUAUGG against PDGFC has a seed-corrected z-score of -0.075. For UUACUAGUAAUGGACCCGC against YTHDF2, the seed-corrected z-score was 1.05. UUAAUGGGAAGUUCUGGUG against ALG8 showed a seed-corrected z-score of -0.153. Work on UUCUCGAUCAAGAGCAUCC against SPEF2 yielded a seed-corrected z-score of -12.2. UCAGCUGAUUCAUUAGAGG against TRIM44 gave a seed-corrected z-score of -0.356. In the case of AUCGUUCACGUCUUGAUCC against CPSF6, the seed-corrected z-score is reported as -0.744. ACAGUAUCCUCAGAUGUCC against SHROOM2 showed a seed-corrected z-score of 0.0618. Sequence UUCAUGACAGUGACGAUGC against ITPR3 has a seed-corrected z-score of -0.0506. ACUGCUUUCCUUAAAAUCC against CCDC40 showed a seed-corrected z-score of -3.74. Sequence UACAAUUACAUCAUCGUCC against GLT8D2 has a seed-corrected z-score of -0.139. Work on UAACGAGAAAGACGGAUGC against CEP104 yielded a seed-corrected z-score of -0.248. Sequence UUCCAGGAUACUUUAAUCC against PON1 has a seed-corrected z-score of -0.178. UAUGUUUCUCGUCUCAACA against DNM1P49 gave a seed-corrected z-score of -0.258. AAUAUGUCGUUGUAAGUGC against ZNF644 gave a seed-corrected z-score of -0.209. Sequence AGUUGUCCAACCAAUAGUC against EDRF1 has a seed-corrected z-score of -3.95. Work on AAACUGACAAGUAGACUGG against ANKRD27 yielded a seed-corrected z-score of -0.601. UUCAAUCAGAUCGAAGAGC against CLK2 gave a seed-corrected z-score of 0.0394. For UGGAGUAUGAGUCCCAUUC against MTPAP, the seed-corrected z-score was -15.6. Work on UCUCGAGUUAUGUGGUUGG against RAD51D yielded a seed-corrected z-score of 0.265. Sequence UUUCUGUAGGCUUUUCUGG against DPCR1 has a seed-corrected z-score of -0.53. Sequence UCAUCAUCUAAUAAAGUCC against MRO has a seed-corrected z-score of -3.11. UCUGUCUAAAUAACUUAUU against NAT8L gave a seed-corrected z-score of -0.913. With UCCAGUACCUUUUCCUUGG against LOC199882 the seed-corrected z-score was 0.35. With UCAUCAUCCAAAGAUGUAC against C20orf196 the seed-corrected z-score was -1.47. AACUGAGUUGUAGAGCUGC against IL12RB1 showed a seed-corrected z-score of -0.226. Work on UAUUUGCGAAGUCAUGAGG against COPB1 yielded a seed-corrected z-score of -3.25. In the case of ACACUGUAAAGCUCGGUGC against LARP1, the seed-corrected z-score is reported as 0.106. Work on UGUAUACAAAGAGACAAUC against TAS2R5 yielded a seed-corrected z-score of 0.728. UUUCCGAAAAUUUAGUGGG against ATAD2 gave a seed-corrected z-score of 0.659. In the case of UAUUAGGAGAUAUGAAGUG against PSMB7, the seed-corrected z-score is reported as 0.622. With UAUGCUAAGGUAGCAGUUG against RNF133 the seed-corrected z-score was 0.16. With UGUCUUCGCACUCUUAUCC against IFRD1 the seed-corrected z-score was -2.25. In the case of UUCUUCAUCAGCUUAACCG against C1QTNF4, the seed-corrected z-score is reported as -0.00119. Work on UUUCUUCCCAUGAUCUUUC against RALBP1 yielded a seed-corrected z-score of 0.057. Work on AAAUAAUCCUGUCUACUCC against BOD1 yielded a seed-corrected z-score of 0.629. Work on UUUCAUAGAAUCUAUCCAG against C20orf196 yielded a seed-corrected z-score of 0.184. With UUCUUUCCGAUGAUACUGC against PCBP2 the seed-corrected z-score was -3.36. UUCACGACGAUGAUUCCCU against DYNLRB1 gave a seed-corrected z-score of -0.1. In the case of UAGCCGCUGACUUUGAUGC against SLC39A13, the seed-corrected z-score is reported as 0.264. UUGUUGAAAUGGAACUCCU against HOXB1 gave a seed-corrected z-score of 0.384. UCAUUUUCCUCAUAGGUGC against LAMB2 showed a seed-corrected z-score of -0.564. Work on UUCUCGUCGAGGUAGAUUU against ITM2C yielded a seed-corrected z-score of 0.584. Work on UCAGGAGCAAAGCUUCUUC against VNN3 yielded a seed-corrected z-score of 0.325. For AAAGGAAAGAUGACAGUAU against OR4N5, the seed-corrected z-score was 0.213. With UCACGUACAAGAGCACUCG against GRHL2 the seed-corrected z-score was 0.132. AAUGGAUGCAGUGUCAAGC against PAK1IP1 gave a seed-corrected z-score of 1.75. For UUUGUUUCGCUGGUCUUUG against RYBP, the seed-corrected z-score was -2.49. With AGGUCUUCAAAUACCGUUG against LACTB2 the seed-corrected z-score was -2.32. For UUCGAUUCAUGAAAUCUCC against GTF3C1, the seed-corrected z-score was 0.399. UAGUUGCCUAAUUACACUG against MYO3A gave a seed-corrected z-score of -2.22. UCUGCUCCAAUAAUCCGGC against ANKS6 gave a seed-corrected z-score of 0.347. UAUGGGACAUCCUAAUCAC against KIAA0586 showed a seed-corrected z-score of -0.187. In the case of UGUACAUAGACGGUGAGGC against CD200, the seed-corrected z-score is reported as 0.299. With UGUCCAGAUAAGGAGACGC against PINLYP the seed-corrected z-score was -1.21. Sequence UCCGAUAGAGGUUAGACCG against PPT2 has a seed-corrected z-score of -0.518. With AAAGAUUGAGGUGGUAUGC against YTHDF3 the seed-corrected z-score was -2.48. Sequence UAUCAUAUUUAAGAGACUG against TSSC1 has a seed-corrected z-score of 0.912. Work on UAUCUAAUUUUGGAAUCUC against VRK1 yielded a seed-corrected z-score of -0.281. Sequence UCUUAUUGAAAAUCUCAGC against NR1H4 has a seed-corrected z-score of 0.518. Work on UUCGUGAUCAUCUUCUCAC against PHYH yielded a seed-corrected z-score of 0.854. Work on UCUGCGACAUUCCUCAUAG against XPO1 yielded a seed-corrected z-score of -0.546. In the case of UUUGGAAUCCUUUACUUGG against GLE1, the seed-corrected z-score is reported as 0.251. UGCGGUUGACCGUAUAGAC against KBTBD13 gave a seed-corrected z-score of -2.49. Sequence AAAGUAGCAUCGUCUGUCU against GSC has a seed-corrected z-score of 0.704. Work on UCAGAGCACAGAUCGGGAC against DUSP2 yielded a seed-corrected z-score of 0.227. UCCCUUCACAAAGAAAGAG against TLDC2 gave a seed-corrected z-score of 0.201. For UAUGCUUUCUUGACAGCCC against KCNAB1, the seed-corrected z-score was -4.96. Sequence UUCAUUUAAAUUCUAACAC against SYNC has a seed-corrected z-score of 0.372. For AAUGUCAUUGCUGCGGUCC against SH3KBP1, the seed-corrected z-score was -0.331. UACUGAACACUGGAAAUUC against FGFBP2 showed a seed-corrected z-score of 1.53. Work on UAGGAGAUAAAGAUAACUA against OR5B2 yielded a seed-corrected z-score of -12.5. AUAGGGAACAGGAUAGCCC against C1orf74 gave a seed-corrected z-score of 1.41. In the case of UCUAGAUCAUGAAUGCUCC against ZNF25, the seed-corrected z-score is reported as 1.08. With UCUGAGUUUUGAGCUGUCC against MST1R the seed-corrected z-score was -0.112. In the case of UGAAGAGUAAGCUCAAACC against ASIC5, the seed-corrected z-score is reported as -3.53. UACGUGAGCUUGUACAGCC against MTTP gave a seed-corrected z-score of -0.0803. Work on AAACCAAUAGGAAUUGACU against HINT3 yielded a seed-corrected z-score of 0.612. AUCCUUGAAAGCCUCAUAC against XPR1 gave a seed-corrected z-score of 0.211. UUCUGCACUCGAGUAAAGG against MAD2L1 showed a seed-corrected z-score of 0.536. AAACAGGAAGGUGCUAUCG against GALT gave a seed-corrected z-score of -0.3. For UUUCCGAUAGAUUGACUGC against SMPX, the seed-corrected z-score was 0.0624. UCUGAUCUCACGGAUGAAG against RASEF showed a seed-corrected z-score of 0.117. UUUGGUUUGAGCAGUCAAG against COMMD1 showed a seed-corrected z-score of -2.03.
